This is an account of results in PubChem BioAssay AID1224817 (Yan Lab, Georgia Cancer Center, Augusta University, 2016).

In all, about 2,000 compounds went through this assay and about 25 (1%) were called active. Many of the other results were omitted from the sample, so actives are more common in it than they were. A number with no mark means an inactive call.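 The calls were made as follows: active = log2 luciferase ratio at or below -0.5849, meaning signal at two thirds of solvent-only control or lower; inactive = the rest.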

A short description of this test: inhibitors of EIF4E gene expression, primary screen, cell-based, HT1080, luciferase reporter (AID 1224817).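 Also: luciferase reports endogenous eIF4E expression since it is co-expressed from the native EIF4E locus.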 Particulars: HT1080 EIF4E-luc2 knock-in reporter, 16 h, at 2.5 µM, stronger effect = lower value.
For `O=[N+]([O-])c1cc(Cl)cc2c1nc(NCCO)c1ccccc12`, the log2 luciferase activity ratio is 0.0337.
In the case of `OCCN(CO)CO` it was -0.297.
Turning to `C/C(=N\NC(=O)c1ccncc1)c1ccccc1Cl`, the log2 luciferase activity ratio was 0.497.
For the compound `CC1(CC(=O)O)OC2CCCCCC2O1` (configuration not stated) (tested in a mixture with another compound), the log2 luciferase activity ratio is 0.0163.
In the case of `C/C(=N\NC1=NCCN1)c1cn(C2=NCCN2)nc1C` it was 0.0578; in that of `Nc1ccc(N=Nc2ccc(-c3ccc(O)cc3)cc2)c2ccc(S(=O)(=O)O)cc12`, 0.247.
On to `Cn1c(=S)c2[nH]c(SCCCc3ccccc3)nc2n(C)c1=O`, for which the log2 luciferase activity ratio was 0.0675.
In the case of `O=C(O)c1cc(=O)[nH]c(=S)[nH]1` it was 0.238; in that of `C/C(=N\[N+](C)(C)C)c1ccc(C)c(C)c1`, -0.284.
For the compound `Sc1ccc2ccccc2c1CNCc1ccccc1`, the log2 luciferase activity ratio is 0.379.
In the case of `O=C(O)Cc1c(O)ccc2ccccc12` it was -0.364; in that of `CN(C)CCN(c1ccccn1)c1ccccn1`, -0.0299; in that of `O=P(O)(CCP(=O)(O)c1ccccc1)c1ccccc1`, 0.225.
In the case of `CC1(C)CC23C4COC(=O)C2CCC1C3CC4=O` (configuration not stated) it was 0.113.
In the case of `C=C1C(=O)O[C@H]2[C@H]1[C@H](OC(=O)/C(C)=C\C)CC(=C)[C@@H]1[C@H](O)[C@H]3O[C@@]3(C)[C@@]12O` it was 0.0107; in that of `N=C(N)SCc1cccc2c(=O)cc(-c3ccccc3)oc12`, -0.583.
Take `OC1C(O)C(O)C(O)C(O)C1O` (configuration not stated): the log2 luciferase activity ratio was -0.102.
Regarding `CC(C)Cn1cnc2c(Sc3c([N+](=O)[O-])ncn3C)nc(N)nc21`, the log2 luciferase activity ratio is -0.473.
In the case of `N=c1ncn(C/C=C/c2ccccc2)c2nc[nH]c12` it was 0.287; in that of `Nc1ccc2[nH]cc(CCC(=O)O)c2c1`, -0.0435; in that of `O=C(O)/C(=C/c1ccccc1)c1ccccc1`, -0.172.
The same measure for `COc1nc(N)nc2c1ncn2C1CC(O)C(CO)O1` (configuration not stated): 0.0307; for `NCCN1C(=O)c2ccccc2C1(O)c1ccc(Cl)cc1` (configuration not stated): 0.275.
The same measure for `O=[N+]([O-])c1ccc(C2=Nn3c(nnc3-c3ccc(Cl)cc3)SC2)o1`: 0.0802; for `O=C(O)c1ccc(C(=O)O)c(C(=O)O)c1.[NH-]C1CCCCC1[NH-].[Pt+2]`: 0.127.
`O=C(O)CNc1ccc(C(=O)O)cc1`: the log2 luciferase activity ratio was -0.647 (active).
The same measure for `O=C1Nc2ccccc2/C1=N\[O-].O=C1Nc2ccccc2/C1=N\[O-].[Cu+2]`: 0.0071.
